Only some compounds are listed: those with a hit (about 2.3% of all), similar ones and a draw of the others.
M1 ag parental: M1 agonist counterscreen hit in parental CHO-K1 cells. Fluo-8 calcium fluorescence; scaled to maximal ATP response, vehicle zero. activation, % at 3 µM. 360,000 compounds, 0.48% hits; in the data active means activation above about 15%;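 further: untransfected CHO-K1 host cells lacking M1 receptor as counterscreen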
M1 ag: agonists of human M1 muscarinic receptor; AID 588814; activation, % at 3 µM; 360,000 compounds, 0.33% hits; P11229; CHO-K1 hM1, Fluo-8 calcium fluorescence, agonist mode; 0% DMSO, 100% acetylcholine EC100;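 active means activation above the run's mean compound activation plus 3 SD, cut at about 16% in these data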;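 further: peak over basal fluorescence ratio within a 140 s kinetic read after compound addition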
Target sequence (P11229 whole entry, looked up): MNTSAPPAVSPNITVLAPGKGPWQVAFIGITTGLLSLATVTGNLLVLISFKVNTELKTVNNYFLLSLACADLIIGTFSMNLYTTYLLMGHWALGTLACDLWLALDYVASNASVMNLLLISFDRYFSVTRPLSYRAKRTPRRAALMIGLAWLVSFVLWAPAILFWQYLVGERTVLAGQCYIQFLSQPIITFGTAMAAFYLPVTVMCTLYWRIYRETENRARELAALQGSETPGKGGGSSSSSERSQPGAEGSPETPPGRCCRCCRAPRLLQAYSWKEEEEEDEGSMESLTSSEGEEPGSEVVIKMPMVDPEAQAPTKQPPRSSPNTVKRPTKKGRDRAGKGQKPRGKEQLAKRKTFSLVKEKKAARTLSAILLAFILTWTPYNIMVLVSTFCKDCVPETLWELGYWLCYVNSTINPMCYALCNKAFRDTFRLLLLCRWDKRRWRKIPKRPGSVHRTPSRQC
CHO-K1 Ca PAM: counter-screen for M1 PAMs: effect in parental CHO-K1 cells | 360,000 compounds, 0.02% hits | ATP EC20, Fluo-8 calcium fluorescence; 0% at ATP EC20, 100% at ATP max | activation, % at 3 µM;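 active means activation above the run cutoff, the mean activation of all test compounds plus 3 SD, cut at about 40% in these data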;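 further: peak over basal fluorescence ratio in a 140 s read after ATP addition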
M1 antag: human CHRM1 antagonism | 360,000 compounds, 1.3% hits | inhibition, % at 3 µM | CHO-K1 hM1, Fluo-8 calcium fluorescence, ACh EC80 antagonist | AID 588852;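 active means percent inhibition above its own plate's cutoff, namely the mean of that plate's compound wells plus 3 SD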;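 further: peak over basal fluorescence ratio during 140 s after agonist addition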
CHO-K1 Ca antag: nonselective inhibitor or artifact in parental CHO-K1 cells; ATP-induced calcium, Fluo-8 fluorescence; inhibition, % at 3 µM; 360,000 compounds, 0.6% hits;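 active means inhibition above a per-plate cutoff, the plate's mean sample inhibition plus 3 SD, cut at about 24% in these data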
M1 PAM: potentiates human M1 receptor response to acetylcholine; P11229; CHO-K1 hM1, Fluo-8 calcium fluorescence, ACh EC20; 0% = ACh EC20, 100% = maximal ACh; activation, % at 3 µM; 360,000 compounds, 0.088% hits; AID 588819; in the data active means activation above about 19%, passing the limit was not always enough
Each line names hits and unclear results; the compound was inactive in the other large screens.

CCN(Cc1ccccc1)C(=O)c1cc(-c2ccc(OC)c(OC)c2)nc2ccccc12	M1 antag 35
CCOC(=O)Cc1csc(NC(=O)CSc2ncnc3c2cnn3-c2ccccc2Cl)n1	M1 antag 28
CCN(CC)c1ccc(S(=O)(=O)N2CCOCC2)cc1NC(=O)COC(=O)/C=C/c1ccccc1	M1 antag 32
Cc1ccc(/C=N\NC(=O)C2CC(=O)N(c3ccccc3)C2)o1 (stereo not given)	none
CCc1cc(OCCCCNCc2ccccc2)ccc1Cl	M1 ag parental 17
NC(=O)COC(=O)C1c2ccccc2Oc2ccccc21	none
CCCC(O)(c1ccc(Cl)cc1)C(CN1CCOCC1)c1ccc(Cl)cc1 (stereo not given)	none
Cc1noc(C)c1NC(=O)N(C)C[C@H]1OCCCC[C@@H](C)Oc2ccc(NC(=O)c3ccccc3)cc2C(=O)N([C@H](C)CO)C[C@@H]1C	M1 ag 17
O=C(Nc1ccccc1)C(Cc1cccs1)c1nn[nH]n1 (stereo not given)	none
Cc1ccc(NS(=O)(=O)c2ccc(C(=O)N3CC(C)OC(C)C3)cc2)cc1 (stereo not given)	M1 ag parental 33, M1 ag 39
Cc1ccc(S(=O)(=O)N2C[C@H]3C(=O)C[C@@H](c4ccccc4F)N(S(=O)(=O)c4ccc(C)cc4)[C@H]3C[C@H]2c2ccccc2)cc1	CHO-K1 Ca antag 31.0
COc1cc(C)ccc1S(=O)(=O)N1CCN(C23CC4CC(CC(C4)C2)C3)CC1	M1 antag 98
Cc1nccn1CC(O)Cn1c2ccccc2c2ccccc21 (stereo not given)	M1 antag 36
O=C(Nc1ccc(Nc2ccccc2)cc1)c1ccc(Cl)c([N+](=O)[O-])c1	M1 antag 32
CCCCN(C)C(=O)c1ccc2c(c1)N(CC)C(=O)c1ccccc1S2=O (stereo not given)	none
CCc1nc2ccc(C(=O)NCCNC(C)=O)cn2c1N(CCC(C)C)CCN(C)C	none
CCOCCCNc1nc2c(c(=O)[nH]c(=O)n2C)n1CCCc1ccccc1	CHO-K1 Ca antag 26
O=C(O)CCC(=O)N1N=C(c2ccccc2)CC1c1ccc2c(c1)OCO2 (stereo not given)	none
C[C@H](CO)N1C[C@H](C)[C@@H](CN(C)C(=O)Nc2ccccc2)Oc2c(NS(=O)(=O)c3ccccc3)cccc2C1=O	none
CCc1nc(SCC(=O)c2cccs2)c2oc3ccccc3c2n1	CHO-K1 Ca antag 26
CCC(c1nnnn1-c1ccc2c(c1)OCCO2)N1CCN(c2ccc(C)cc2)CC1 (stereo not given)	none (no result: M1 ag, M1 antag, M1 PAM)
CCC(C(=O)Nc1cccnc1)n1c(=O)[nH]c2ccccc2c1=O (stereo not given)	none
CCOC(=O)C1CCN(Cc2cccc(Oc3ccc(Cl)cc3)c2)CC1	M1 antag 27.9
CCCCCCS(=O)[C@H]1CS(=O)(=O)C[C@@H]1S(=O)CCCCCC (stereo not given in full)	M1 antag 19.5
c1ccc(Cc2cc[n+](Cc3ccccn3)cc2)cc1	none
CC(CCc1ccc(O)cc1)NC(c1ccccc1)c1ccc(Cl)cc1 (stereo not given)	none
C#CCSc1nc(-c2cccs2)ccc1C#N	none
NC(=O)c1nsc(C(=O)N(Cc2ccco2)C(C(=O)NCc2ccc(F)cc2)c2ccc(O)cc2)c1N (stereo not given)	none
C[C@H](O)[C@@H]1CN2CCc3c([nH]c4ccccc34)[C@@H]2C[C@@H]1N(C)Cc1cc(Cl)cc(Cl)c1	M1 ag 32.7
O=C(NC1CC2CCC(C1)N2C(=O)NCc1ccccc1)C1CC1 (stereo not given)	M1 antag 37.1
CCn1ccc(C(=O)Nc2ccc(Cl)cn2)n1	M1 antag 32.6
CC(C)CNc1ncnc2c1ncn2[C@H]1CN(Cc2ccc(-c3ccccc3)cc2)C[C@@H](CO)O1	M1 antag 28.4
CCCCNC(=S)Nc1ccc(OC)nc1	none
O=P(CCCCCCCCCP(=O)(c1ccccc1)c1ccccc1)(c1ccccc1)c1ccccc1	M1 antag 32
COc1ccc(C(=O)c2cnc(/N=C/N(C)C)s2)cc1	CHO-K1 Ca antag 33.0

Screening results as filed in PubChem BioAssay.
